Screens: PubChem BioAssay, Broad Institute
The entries come from a sample that favours hits as a whole.
miR122 inh: activators of miR-122 sensor in Huh7 cells. Huh7 psiCHECK-miR122 Renilla luciferase sensor, 48 h. activation, % at 12.5 µM. hit rate 0.14% among 340,000;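 active means mean activation of 30% or more, with every replicate also reaching 30%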;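 further: higher luciferase signal means stronger suppression of miR-122 activity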
Of the large screens only hits and unclear results are named; the others gave an inactive call.

C[C@@H]1CN([C@@H](C)CO)C(=O)Cc2cc(NC(=O)Nc3ccc(C(F)(F)F)cc3)ccc2O[C@H]1CN(C)CC1CCCCC1	miR122 inh 31
CC(=O)N(C)C[C@@H]1Oc2cc(C#CC3CCCCC3)ccc2S(=O)(=O)N([C@H](C)CO)C[C@@H]1C	none
C[C@@H]1CN([C@H](C)CO)C(=O)c2cc(C#Cc3ccccc3F)cnc2O[C@@H]1CN(C)S(=O)(=O)c1ccccc1	none
CCCC#Cc1cnc2c(c1)C(=O)N([C@@H](C)CO)C[C@@H](C)[C@H](CN(C)C(=O)C1CC1)O2	none
C[C@H](CO)N1C[C@H](C)[C@@H](CN(C)S(=O)(=O)c2ccc(F)cc2)Oc2ncc(/C=C/c3ccccc3)cc2C1=O	none
CN(C)c1ccc(/C=C/c2ccc3ccccc3[n+]2C)cc1	miR122 inh 49.1
C[C@H]1CN([C@@H](C)CO)S(=O)(=O)c2ccc(Br)cc2O[C@H]1CN(C)CC1CCOCC1	none
COc1ccc2[nH]c3c4c(ccc3c2c1)C(=O)C=CC4=O	miR122 inh 42
C[C@@H]1CN([C@H](C)CO)S(=O)(=O)c2ccc(C3=CCCC3)cc2O[C@@H]1CN(C)C(=O)C1CCOCC1	miR122 inh 34
CC(C)NC(=O)N(C)C[C@H]1Oc2cc(-c3ccccc3)ccc2S(=O)(=O)N([C@@H](C)CO)C[C@H]1C	none
NC1=NC[C@@H](CC2CCCCC2)N1CCc1cc(C(F)(F)F)cc(C(F)(F)F)c1	miR122 inh 34.9
C[C@H]1CN([C@@H](C)CO)C(=O)c2cc(-c3ccc(C(=O)N(C)C)cc3)cnc2O[C@@H]1CN(C)C(=O)c1cccnc1	none
C[C@H](CO)N1C[C@H](C)[C@H](CN(C)C(=O)NC2CCCCC2)Oc2ncc(-c3ccccc3F)cc2C1=O	none
C[C@@H]1CN([C@@H](C)CO)S(=O)(=O)c2ccc(-c3cccnc3)cc2O[C@H]1CN(C)Cc1ccccn1	none
COc1ccc(NC(C)=O)cc1S(=O)(=O)Nc1ccc(S(=O)(=O)N2CCCCC2)cc1	none
COCC#Cc1cnc2c(c1)C(=O)N([C@@H](C)CO)C[C@@H](C)[C@H](CN(C)C(=O)Nc1ccc(OC)cc1)O2	none
C[C@H]1CN([C@@H](C)CO)S(=O)(=O)c2ccc(C#CC3CCCC3)cc2O[C@H]1CN(C)CC1CC1	none
C[C@H](CO)N1C[C@H](C)[C@H](CN(C)Cc2ccccc2)Oc2ncc(-c3cccc(C#N)c3)cc2C1=O	none
C[C@@H]1CN([C@H](C)CO)C(=O)c2cc(C#CCC3CCCC3)cnc2O[C@@H]1CN(C)Cc1ccccn1	none
CCN1CCN(Cc2ccc(NC(=O)c3ccc(C)c(NC(=O)c4c[nH]c5cc(C(F)(F)F)ccc5c4=O)c3)cc2C(F)(F)F)CC1	miR122 inh 33
C[C@@H]1CN([C@@H](C)CO)S(=O)(=O)c2ccc(C#Cc3ccccc3)cc2O[C@@H]1CN(C)S(=O)(=O)c1ccccc1F	none
COc1ccc(S(=O)(=O)Nc2ccc3c(c2)C(=O)N([C@@H](C)CO)C[C@H](C)[C@H](CN(C)C(=O)Nc2ccccc2)OCCCC[C@@H](C)O3)cc1	none
C[C@@H]1CN([C@@H](C)CO)C(=O)c2cc(C#Cc3ccccn3)cnc2O[C@@H]1CN(C)Cc1cccnc1	none
CN1C(=O)c2cc(NC(=O)Cc3ccccc3)ccc2OC[C@@H]2O[C@H](CC(=O)NCC3CC3)CC[C@@H]21	none
CCCCCCNS(=O)(=O)c1ccc(Cl)s1	none
CCS(=O)(=O)Nc1ccc2c(c1)C(=O)N(C)C[C@@H](OC)[C@H](C)CN(CC1CCCC1)[C@H](C)CO2	miR122 inh 38
CCC(=O)Nc1ccc2c(c1)OC[C@H](C)N(CCC(F)(F)F)C[C@H](C)[C@H](OC)CN(C)C2=O	none
C[C@H]1CN([C@@H](C)CO)S(=O)(=O)c2ccc(-c3ccncc3)cc2O[C@H]1CN(C)Cc1cncnc1	none
C[C@@H]1CN([C@H](C)CO)C(=O)Cc2cc(NS(=O)(=O)c3ccc(Cl)cc3)ccc2O[C@@H]1CN(C)C(=O)Nc1ccc(C(F)(F)F)cc1	none
Cc1ccsc1/C=N/NC(=O)CSCc1ccc(Cl)cc1	miR122 inh 36
COc1ccc(S(=O)(=O)N(C)C[C@H]2Oc3cc(C#CC4CC4)ccc3S(=O)(=O)N([C@H](C)CO)C[C@H]2C)cc1	none
CCC(=O)N(C)C[C@H]1Oc2ncc(C#C[C@@H](C)O)cc2C(=O)N([C@H](C)CO)C[C@H]1C	none
C[C@H]1CN([C@@H](C)CO)C(=O)c2cc(C#Cc3ccccc3)cnc2O[C@H]1CN(C)C(=O)c1ccccn1	none
C[C@@H]1CN([C@H](C)CO)C(=O)c2cc(C#Cc3cccnc3)cnc2O[C@@H]1CN(C)Cc1ccncc1	none
C[C@H]1CN([C@@H](C)CO)S(=O)(=O)c2ccc(-c3ccccc3)cc2O[C@H]1CN(C)Cc1ccccc1C(=O)O	none
CCCNC(=O)N(C)C[C@@H]1Oc2ncc(C#CCC3CCCC3)cc2C(=O)N([C@H](C)CO)C[C@@H]1C	none
c1ccc(CCNc2nnnn2-c2ccccc2)cc1	miR122 inh 46
Cc1ccccc1-c1ccc2c(c1)O[C@H](CN(C)C(=O)Nc1ccccc1)[C@@H](C)CN([C@H](C)CO)S2(=O)=O	none
CC(C)CC#Cc1cnc2c(c1)C(=O)N([C@H](C)CO)C[C@H](C)[C@H](CN(C)C(=O)Cc1ccccc1)O2	none
CO[C@H]1CN(C)C(=O)c2cc(NS(=O)(=O)CC(F)(F)F)ccc2OC[C@H](C)N(C)C[C@@H]1C	none
C[C@H](CO)N1C[C@H](C)[C@@H](CN(C)Cc2ccc(Oc3ccccc3)cc2)Oc2c(NC(=O)C3CCOCC3)cccc2C1=O	none
CC(=O)N(C)C[C@@H]1Oc2cc(C#C[C@H](C)O)ccc2S(=O)(=O)N([C@@H](C)CO)C[C@H]1C	none
